NALP1 yeast inh – inhibitors of NALP1 inflammasome in yeast; S. cerevisiae NALP1/ASC/caspase-1 growth, X-gal OD620, 72 h; inhibition, % at 10 µM; AID 2071; 280,000 compounds, 0.61% hits; in the data active means inhibition mostly above about 24%, no sharp cut-off; inactive means mostly below about 32%
HGIII-sPLA2 inh – Blocks human group III sPLA2 activity; QFRET BODIPY PC-A2 liposome hydrolysis, fluorescence; inhibition, % at 12.2 µM; 370,000 compounds, 0.56% hits; AID 743126;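 active means inhibition above mean plus 3 SD of compounds lying within the high and low control bounds, cut at about 19% in these data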
A3A deaminase – human APOBEC3A DNA deaminase inhibition; P31941; recombinant A3A, FAM/TAMRA ssDNA deamination fluorescence; inhibition, % at 20 µM; 330,000 compounds, 0.41% hits;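 active means at least 40% inhibition at 20 µM here, with at most 30% in a related deaminase screen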
Target sequence (P31941 whole entry, looked up): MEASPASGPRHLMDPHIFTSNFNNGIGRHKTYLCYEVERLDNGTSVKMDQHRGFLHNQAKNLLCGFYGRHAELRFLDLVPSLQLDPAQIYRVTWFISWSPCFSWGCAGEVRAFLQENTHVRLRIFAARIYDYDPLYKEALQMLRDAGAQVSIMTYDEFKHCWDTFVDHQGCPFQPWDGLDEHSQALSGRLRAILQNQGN
APOBEC3G inh – blocks human APOBEC3G single-stranded DNA deamination | Q9HC16 | AID 493012 | recombinant A3G, ssDNA deamination FAM/TAMRA fluorescence | 330,000 compounds, 0.28% hits | inhibition, % at 20 µM;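 active means inhibition of at least 40% at 20 µM, with no more than 30% in the related APOBEC3A deaminase screen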
Target sequence (Q9HC16 whole entry, looked up): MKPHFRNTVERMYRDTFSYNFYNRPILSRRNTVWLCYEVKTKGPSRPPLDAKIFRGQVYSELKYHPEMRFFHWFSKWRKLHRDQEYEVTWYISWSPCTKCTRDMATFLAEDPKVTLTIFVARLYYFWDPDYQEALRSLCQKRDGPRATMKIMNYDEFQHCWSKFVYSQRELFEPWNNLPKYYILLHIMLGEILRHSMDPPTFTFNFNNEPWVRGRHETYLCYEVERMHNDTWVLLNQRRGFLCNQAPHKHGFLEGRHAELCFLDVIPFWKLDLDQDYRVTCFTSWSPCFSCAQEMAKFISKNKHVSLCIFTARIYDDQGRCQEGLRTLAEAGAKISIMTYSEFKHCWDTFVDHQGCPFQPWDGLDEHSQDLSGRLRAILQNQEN
CTSL1 counter – blocks F. hepatica cathepsin L1 in PFM18AAP counter-screen; recombinant F. hepatica cathepsin L1, Z-Leu-Arg-MCA fluorescence; inhibition, % at 5.96 µM; 300,000 compounds, 0.49% hits;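 active means inhibition above the mean of all tested compounds plus 3 SD, set per screening campaign, cut at about 17% in these data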
Numbers stand for hits; n = inactive; x = not tested or not shown. In the library only some 2% were active in any assay of this set; here they are far more common.

SMILES	NALP1 yeast inh	HGIII-sPLA2 inh	A3A deaminase	APOBEC3G inh	CTSL1 counter
CCc1ccccc1N=Nc1c(N)[nH]n(-c2ccccc2)c1=O	x	n	x	x	x
CCOC(=O)c1ccc(NC(=S)Nc2cccc(C)n2)cc1	n	n	n	n	n
CC(=O)C1(C(=O)NC2CCCC2)CC(c2ccccn2)=NO1 (stereo not given)	x	n	x	x	x
C[C@H]1CCCCO[C@@H](CN(C)CC2CC2)[C@@H](C)CN([C@@H](C)CO)C(=O)c2cc(NS(=O)(=O)c3ccccc3)ccc2O1	x	n	x	x	x
COc1cccc(/C=N/NC(=O)C(C)Sc2ccccc2)c1 (stereo not given)	30	n	n	n	n
COc1coc(C(O)CN)cc1=O (stereo not given)	n	n	n	n	n
COc1cc(-c2cc(=O)c3c(O)c(OC)c(OC)c(O)c3o2)ccc1O	n	n	n	n	n
N#Cc1cccc(NC(=O)OC2CC3CC2[C@H]2CCCCN2C3)c1 (stereo not given in full)	x	n	x	x	x
O=C(Nc1nccs1)c1ccc(-c2ccc([N+](=O)[O-])cc2)o1	32	n	x	x	n
COc1ccc(C(=O)Nc2ccc(Cl)cc2C(=O)NCc2ccco2)cc1	n	n	n	n	n
Cc1ccnc(N/C=C(/NC(=O)c2ccccc2)C(=O)N/N=C\c2ccc(Cl)cc2)n1	x	n	n	n	16.6
COc1ccc(OC[C@@H](O)CN2CCC(C(O)(c3ccccc3)c3ccccc3)CC2)cc1	x	n	x	x	x
CCn1c(Cc2ccccc2)nnc1SCC(=O)Nc1ccc(N)cc1	n	n	n	n	n
COC(=O)[C@H](CC1(c2cn(S(=O)(=O)CC[Si](C)(C)C)c3ccccc23)C(=O)Nc2ccccc21)NC(=O)OC(C)(C)C (stereo not given in full)	x	n	x	x	x
N/C(CS(=O)(=O)c1ccccn1)=N\OC(=O)c1ccc(Cl)cc1	n	n	n	n	n
O=C(COc1ccc(Cl)cc1)NCCCNC(=O)c1cccnc1	n	n	n	n	17
O=C(COC(=O)c1ccc[nH]c1=O)NCCc1ccc(Cl)cc1Cl	n	n	n	n	18
OC1(c2ccc3c(c2)OCO3)CCN(Cc2ccccn2)CC1	30	n	n	n	n
O=C(/C=C/c1cccc([N+](=O)[O-])c1)Nc1ccccn1	23	n	n	n	n
Cc1ccc(NC(=O)CN(C)C(=O)COC(=O)/C=C/c2cccs2)cc1	x	n	n	n	n
O=C(O)[C@H](Cc1ccccc1)NC(=O)N1CCN(c2ccccc2)CC1	x	n	n	n	17
CC(C)C[C@H](NC(=O)N1CCN(c2ccccc2)CC1)C(=O)O	n	n	n	n	n
Cc1cc(/C=N/n2c(COc3ccccc3)nc3ccccc3c2=O)c(O)c([N+](=O)[O-])c1	n	38.6	n	n	n
CN(C)CCN1C(=O)C(=O)/C(=C(/O)c2ccc(OCc3ccccc3)cc2)C1c1ccncc1 (stereo not given)	34.8	n	x	x	x
O=C(NCc1ccccc1F)C1CCC(CNS(=O)(=O)c2cccc3cccnc23)CC1 (stereo not given)	x	n	x	x	x
SMILES	NALP1 yeast inh	HGIII-sPLA2 inh	A3A deaminase	APOBEC3G inh	CTSL1 counter
Cc1cc(Br)ccc1OCCn1ccnc1	55	n	n	n	n
C[C@H](O)[C@@H]1C(=O)N2CCc3c([nH]c4c(-c5ccc6c(c5)OCO6)cccc34)[C@@H]2C[C@@H]1N(C)C(=O)OCc1ccccc1	x	n	x	x	x
Cc1cc(Br)ccc1OCCCCN1CCC(C)CC1	56	n	n	n	n
COC(CN(C(=O)CCl)C(C(=O)NC1CCCC(C)C1C)c1ccc(C)cc1)OC (stereo not given)	n	x	n	n	61.1
OCCN1CCN(c2ncnc3ccc(Br)cc23)CC1	32.2	n	n	n	n
COc1cc(/C=C(/C#N)c2nc3ccccc3[nH]2)ccc1OCc1ccc(C(=O)O)o1	n	n	n	n	20
Fc1cc(F)c(C2SCCN2C(=S)Nc2cccc(C(F)(F)F)c2)c(F)c1 (stereo not given)	37	n	n	n	n
CC(C)(C)c1ccc(OCCCC(=O)NC2=NCCS2)cc1	36	n	n	n	n
CCCCCC(=O)NC1CCCCN(Cc2ccc(Cl)cc2)C1=O (stereo not given)	x	n	x	x	x
CCC(=O)N1CCc2cc(Br)c(S(=O)(=O)NCCCN(CC)Cc3ccccc3)cc21	x	n	x	x	x
COc1ccc(N=Cc2nc(-c3ccccc3)oc2OC(C)=O)cc1	n	n	n	n	20
Cc1cc(/C=N/NC(N)=S)c(C)n1-c1ccc(Cl)cc1	n	n	n	n	17
CCOC(=O)N1CCN(CC(O)COc2ccccc2C(C)CC)CC1 (stereo not given)	26	n	n	n	n
COCC1CCN(C(=O)c2cc(COc3ccc(C)c(C)c3)on2)C1 (stereo not given)	n	n	n	n	x
CCCCS(=O)(=O)/C=C\C=C/S(=O)(=O)CCCC	126	x	n	n	64
CCCCN(C)C(=O)c1ccc2c(c1)NC(=O)C(C)(C)O2	x	n	x	x	x
COC(=O)C[C@H]1CC[C@H]2[C@H](COc3ccc(NS(=O)(=O)c4ccccc4C)cc3C(=O)N2C)O1	x	n	x	x	x
O=c1ccc(-c2ccc(S(=O)(=O)Nc3cccc([N+](=O)[O-])c3)s2)n[nH]1	n	n	n	n	21
CCOc1ccc(CNC(=O)CCn2c(=O)oc3ccccc32)cc1OC	n	n	n	n	n
CCOC(=O)[C@]12CCCCC/C=C\1N(Cc1ccc(OC)cc1)C(=O)[C@H]2CC(=O)N1CCSCC1	x	n	x	x	x
O=C(O)c1ccc(NC2=C(n3nnc4ccccc43)C(=O)c3ccccc3C2=O)cc1	n	n	n	n	34
c1ccc(-c2ccc(-c3cn4c(n3)CCC4)cc2)cc1	51	n	n	n	n
O=S(=O)(CC(CN1CCCC1)N1CCCC1)c1ccc2ccccc2c1 (stereo not given)	52	n	n	n	n
Fc1ccc(C2CC(c3ccccc3)Nc3ncnn32)cc1 (stereo not given)	35	n	n	n	n
COc1cccc(CNC(=O)[C@@H]2CCCN2C(=O)[C@@H]2CCCN2C(=O)c2ccc(Cl)cc2)c1	x	n	x	x	x
SMILES	NALP1 yeast inh	HGIII-sPLA2 inh	A3A deaminase	APOBEC3G inh	CTSL1 counter
Cc1cc(C)c(NS(=O)(=O)c2ccc(NC(=O)/C=C/C(=O)O)cc2)c(C)c1	51.3	n	n	n	n
COc1ccc(C(=S)N2CCN(c3cccc(Cl)c3)CC2)cc1	n	20	n	n	n
CCOc1ccc(Br)cc1S(=O)(=O)Nc1ccc(Cl)c(S(=O)(=O)N(C)C)c1	n	n	n	n	n
CN(C)CCNc1ncnc2c1sc1nc(-c3ccccc3)c3c(c12)CCCC3	45	n	n	n	n
CC(C)c1ccc(NC(=S)NNC(=O)C2CC2)cc1	n	n	n	n	n
COC(=O)c1cc(=O)n(Cc2ccc(OC)c(OC)c2)c(=Nc2ccc(F)cc2)s1	40	n	n	n	n
Cc1cc(C(=O)O)ccc1-n1c(C)cc(/C=C(/C#N)C(=O)Nc2ccccc2)c1C	n	n	n	n	n
CCOC(=O)c1ccc(N2C(=O)CC(Sc3nnc(C)s3)C2=O)cc1 (stereo not given)	39.6	n	n	n	n

Assay outcomes from PubChem.
